# Assay results taken from PubChem BioAssay.
# Activity calls are given as the source filed them. Cut-off read from the data, not from the text of the source, unless noted: active = inhibition above about 44%; inactive = the rest.
# Target: Steroidogenic factor 1 (Homo sapiens) (UniProt Q13285)
# Assay: inverse agonism at SF1 nuclear receptor – cell-based, luminescence, high throughput, counter-screen for LRH-1 inverse agonist project (AID 651614);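 note: cells cotransfected with StAR promoter reporter and SF1 expression vector; 0% = vehicle on cells with receptor and 100% = vehicle on cells lacking receptor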
# Details: cell-based SF1 luciferase reporter, at 3.6 µM, hits give high values
# Chain of Steroidogenic factor 1 (Homo sapiens) (Q13285 whole entry, looked up): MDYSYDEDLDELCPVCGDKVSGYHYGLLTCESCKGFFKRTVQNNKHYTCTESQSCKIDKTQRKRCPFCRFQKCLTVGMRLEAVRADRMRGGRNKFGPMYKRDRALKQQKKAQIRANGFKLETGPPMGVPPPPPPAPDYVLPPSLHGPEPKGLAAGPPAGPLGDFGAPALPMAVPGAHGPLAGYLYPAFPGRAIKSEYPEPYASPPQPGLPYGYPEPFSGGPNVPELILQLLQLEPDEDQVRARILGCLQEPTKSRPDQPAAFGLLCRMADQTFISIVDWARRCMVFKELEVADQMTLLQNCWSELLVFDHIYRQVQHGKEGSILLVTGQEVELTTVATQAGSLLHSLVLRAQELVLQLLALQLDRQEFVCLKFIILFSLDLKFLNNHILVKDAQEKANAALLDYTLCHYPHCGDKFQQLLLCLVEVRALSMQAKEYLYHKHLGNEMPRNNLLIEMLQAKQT
row,SMILES,inhibition
1,NC(=O)C1CCN(C(=O)COc2ccc3c4c(c(=O)oc3c2)CCC4)CC1,36.4% (inactive)
2,O=C(CCl)Nc1cccc2ncccc12,60.9% (active)
3,CCCc1cc(=O)oc2cc(OCC(=O)NCc3ccccn3)ccc12,59.1% (active)
4,Cc1ccc(N2CC(C(=O)Nc3nc4ccc(S(C)(=O)=O)cc4s3)CC2=O)cc1 (stereo not given),48.4% (active)
5,O=C(Nc1cccc(NC(=O)c2ccccc2Cl)c1)c1ccc([N+](=O)[O-])o1,66.8% (active)
6,Cc1nc2ccc(NS(=O)(=O)c3ccc4c(c3)OCCO4)cc2s1,57.4% (active)
7,Cc1cc2ccccn2c1C(=O)c1cccc([N+](=O)[O-])c1,42% (inactive)
8,O=C(C(Cl)c1ccccc1)N1CCOCC1 (stereo not given),54.5% (active)
9,CC(NC(=O)CCl)c1ccc(Cl)c(Cl)c1 (stereo not given),67.3% (active)
10,O=C(COc1ccc2c3c(c(=O)oc2c1)CCCC3)NCCCN1CCOCC1,45% (active)
11,OC(c1ccc2ccccc2n1)c1c(Cl)cccc1Cl (stereo not given),41.4% (inactive)
12,COc1ccc(-c2nnnn2-c2ccccc2OC)cc1,54.3% (active)
13,CCOC(=O)C1CCN(Cc2cc(Cl)c3ccccc3c2O)CC1,32.9% (inactive)
14,Cn1c(SCC(=O)Nc2ccc(N3CCOCC3)cc2)nnc1-c1ccccc1,47.5% (active)
15,COCc1cc(C)n(CC(=O)Nc2ccc(N3CCOCC3)c(Cl)c2)c(=O)c1C#N,40.9% (inactive)
16,COc1cccc(C(=O)COc2cccc(NC(=O)c3cccc([N+](=O)[O-])c3)c2)c1,59.3% (active)
17,COc1ccccc1Cc1c(-c2ccc(OC)c(OC)c2)nc2c3ccccc3ccn12,32% (inactive)
18,COC(=O)CC1(C(=O)OC)Oc2ccc(Br)cc2C(=O)N1c1cc(Cl)c(Cl)cc1Cl (stereo not given),48.2% (active)
19,O=C(CN1C(=O)C(c2ccc(F)cc2)=NC12CCCC2)Nc1ccc(F)cc1,49.4% (active)
20,CCCc1cc(=O)n2nc(N3CCC(C(=O)N4CCN(c5ccc(OC)cc5)CC4)CC3)sc2n1,55.1% (active)

row,SMILES,inhibition
1,COc1ccc(NC(=S)NCCc2ccc(F)cc2)c(OC)c1,18.5% (inactive)
2,O=C(CCl)NCCN1C(=O)S/C(=C\c2cccnc2)C1=O,57.4% (active)
3,CCN1CCN(c2ccc(S(=O)(=O)N3CCCCC3)cc2NC(=O)/C=C/c2ccc([N+](=O)[O-])cc2)CC1,49.4% (active)
4,CC(=O)Nc1cc(-c2ccc(F)cc2)cn2c(-c3ccc(S(C)(=O)=O)cc3)cnc12,48.7% (active)
5,c1ccc(Oc2nc(-c3cccnc3)nc3ccccc23)cc1,53.3% (active)
6,CCOC(=O)N1CCN(C(=O)CSc2nc3c([nH]c4ccccc43)c(=O)n2CC)CC1,55.8% (active)
7,CCOc1ccc(S(=O)(=O)Nc2nc3ccccc3nc2N2CCN(C)CC2)cc1,24.1% (inactive)
8,COc1ccc(N2CCN(C(=O)CSc3nnc(-c4cc5ccccc5cc4O)n3C)CC2)cc1,58.3% (active)
9,O=C(Nc1nc2c(Cl)cccc2s1)c1ccc([N+](=O)[O-])o1,62.2% (active)
10,Cc1onc(-c2cccc(Cl)c2Cl)c1C(=O)O/N=C(\N)c1ccc([N+](=O)[O-])o1,67.3% (active)
11,CC(=O)N1CCN(c2ccccc2NC(=O)c2cc3ccccc3o2)CC1,37.7% (inactive)
12,CCCOc1ccc(Cn2cnc3ccccc32)cc1,52.4% (active)
13,Cc1ccc(-c2csc(NC(=O)c3ccc([N+](=O)[O-])o3)n2)cc1,54.4% (active)
14,O=C(Nc1ccccc1Cl)c1ccc([N+](=O)[O-])o1,75.9% (active)
15,Nc1ccc(C(=O)NN2C(=O)[C@H](Cl)C2c2ccc(Cl)cc2)cc1 (stereo not given in full),52.1% (active)
16,Cc1ccc(S(=O)(=O)Nc2ccc3c(c2)n(C)c(=O)n3C)cc1,38.3% (inactive)
17,COc1ccc(C2=Nn3c(nnc3-c3ccncc3)SC2)cc1OC,39.6% (inactive)
18,O=C(NCc1cccnc1)c1ccc([N+](=O)[O-])o1,63.4% (active)
19,COc1cccc2c1C(=O)c1c(O)c3c(c(O)c1C2=O)C[C@@](O)(C(C)=O)C[C@@H]3O[C@H]1C[C@H](N)[C@H](O)[C@H](C)O1,94.4% (active)
20,COc1ccc(/C=N/OCC(=O)NC(c2ccccc2)c2ccccc2)cc1OC,66.4% (active)

# Test system: not listed separately
# Assay: compounds suppressing VP16-driven luciferase signal – cell-based, luminescence, high throughput, counter-screen for LRH-1 inverse agonist project (AID 651615; in the data active = inhibition above about 33%)
# Details: Gal4-VP16 luciferase reporter cells, at 3.6 µM, hits give high values
row,SMILES,inhibition
1,NC(=O)C1CCN(C(=O)COc2ccc3c4c(c(=O)oc3c2)CCC4)CC1,-10.9% (inactive)
2,O=C(CCl)Nc1cccc2ncccc12,-58.5% (inactive)
3,CCCc1cc(=O)oc2cc(OCC(=O)NCc3ccccn3)ccc12,-9.39% (inactive)
4,Cc1ccc(N2CC(C(=O)Nc3nc4ccc(S(C)(=O)=O)cc4s3)CC2=O)cc1 (stereo not given),-0.21% (inactive)
5,O=C(Nc1cccc(NC(=O)c2ccccc2Cl)c1)c1ccc([N+](=O)[O-])o1,-5.43% (inactive)
6,Cc1nc2ccc(NS(=O)(=O)c3ccc4c(c3)OCCO4)cc2s1,52.6% (active)
7,Cc1cc2ccccn2c1C(=O)c1cccc([N+](=O)[O-])c1,-4.87% (inactive)
8,O=C(C(Cl)c1ccccc1)N1CCOCC1 (stereo not given),-10.2% (inactive)
9,CC(NC(=O)CCl)c1ccc(Cl)c(Cl)c1 (stereo not given),-15.3% (inactive)
10,O=C(COc1ccc2c3c(c(=O)oc2c1)CCCC3)NCCCN1CCOCC1,-6.23% (inactive)
11,OC(c1ccc2ccccc2n1)c1c(Cl)cccc1Cl (stereo not given),17.8% (inactive)
12,COc1ccc(-c2nnnn2-c2ccccc2OC)cc1,0.37% (inactive)
13,CCOC(=O)C1CCN(Cc2cc(Cl)c3ccccc3c2O)CC1,2.83% (inactive)
14,Cn1c(SCC(=O)Nc2ccc(N3CCOCC3)cc2)nnc1-c1ccccc1,-12.2% (inactive)
15,COCc1cc(C)n(CC(=O)Nc2ccc(N3CCOCC3)c(Cl)c2)c(=O)c1C#N,6.57% (inactive)
16,COc1cccc(C(=O)COc2cccc(NC(=O)c3cccc([N+](=O)[O-])c3)c2)c1,2.28% (inactive)
17,COc1ccccc1Cc1c(-c2ccc(OC)c(OC)c2)nc2c3ccccc3ccn12,-1.36% (inactive)
18,COC(=O)CC1(C(=O)OC)Oc2ccc(Br)cc2C(=O)N1c1cc(Cl)c(Cl)cc1Cl (stereo not given),20.2% (inactive)
19,O=C(CN1C(=O)C(c2ccc(F)cc2)=NC12CCCC2)Nc1ccc(F)cc1,38.4% (active)
20,CCCc1cc(=O)n2nc(N3CCC(C(=O)N4CCN(c5ccc(OC)cc5)CC4)CC3)sc2n1,49.8% (active)

row,SMILES,inhibition
1,COc1ccc(NC(=S)NCCc2ccc(F)cc2)c(OC)c1,-8.33% (inactive)
2,O=C(CCl)NCCN1C(=O)S/C(=C\c2cccnc2)C1=O,-3.37% (inactive)
3,CCN1CCN(c2ccc(S(=O)(=O)N3CCCCC3)cc2NC(=O)/C=C/c2ccc([N+](=O)[O-])cc2)CC1,3.5% (inactive)
4,CC(=O)Nc1cc(-c2ccc(F)cc2)cn2c(-c3ccc(S(C)(=O)=O)cc3)cnc12,-16.1% (inactive)
5,c1ccc(Oc2nc(-c3cccnc3)nc3ccccc23)cc1,1.32% (inactive)
6,CCOC(=O)N1CCN(C(=O)CSc2nc3c([nH]c4ccccc43)c(=O)n2CC)CC1,-25.2% (inactive)
7,CCOc1ccc(S(=O)(=O)Nc2nc3ccccc3nc2N2CCN(C)CC2)cc1,-4.2% (inactive)
8,COc1ccc(N2CCN(C(=O)CSc3nnc(-c4cc5ccccc5cc4O)n3C)CC2)cc1,13.6% (inactive)
9,O=C(Nc1nc2c(Cl)cccc2s1)c1ccc([N+](=O)[O-])o1,-6.76% (inactive)
10,Cc1onc(-c2cccc(Cl)c2Cl)c1C(=O)O/N=C(\N)c1ccc([N+](=O)[O-])o1,-4.83% (inactive)
11,CC(=O)N1CCN(c2ccccc2NC(=O)c2cc3ccccc3o2)CC1,2.75% (inactive)
12,CCCOc1ccc(Cn2cnc3ccccc32)cc1,27.3% (inactive)
13,Cc1ccc(-c2csc(NC(=O)c3ccc([N+](=O)[O-])o3)n2)cc1,-19.4% (inactive)
14,O=C(Nc1ccccc1Cl)c1ccc([N+](=O)[O-])o1,-5.01% (inactive)
15,Nc1ccc(C(=O)NN2C(=O)[C@H](Cl)C2c2ccc(Cl)cc2)cc1 (stereo not given in full),-16.2% (inactive)
16,Cc1ccc(S(=O)(=O)Nc2ccc3c(c2)n(C)c(=O)n3C)cc1,-96.8% (inactive)
17,COc1ccc(C2=Nn3c(nnc3-c3ccncc3)SC2)cc1OC,-2.76% (inactive)
18,O=C(NCc1cccnc1)c1ccc([N+](=O)[O-])o1,-3.23% (inactive)
19,COc1cccc2c1C(=O)c1c(O)c3c(c(O)c1C2=O)C[C@@](O)(C(C)=O)C[C@@H]3O[C@H]1C[C@H](N)[C@H](O)[C@H](C)O1,94% (active)
20,COc1ccc(/C=N/OCC(=O)NC(c2ccccc2)c2ccccc2)cc1OC,54.7% (active)
